Laboratory results from PubChem BioAssay AID1159580 (chemical genetic matrix, 2015).
Values joined by “and” are separate entries in the source; they are usually repeats but may differ in a detail not shown here. Equal values may be shown once. The whole screen tested about 5,500 compounds, of which about 2,000 (36%) were called active. Inconclusive results (about 18%) are left out. Rule as the data show it: active = normalized growth mostly below about 0.91 (no sharp cut-off); inconclusive = no clear call, values can overlap the other calls; inactive = mostly above about 0.92. The list shows a part of the results.

Experiment: chemical genetic growth profiling, strain panel (AID 1159580);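 also: tested at 20 µM; growth read once vehicle control cultures reached saturation at 30 °C; 1 = growth at the plate median or of vehicle wells; lower values mean less growth of the strain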
Details: S. cerevisiae deletion strains, growth OD

Measured: normalized growth

C[C@]12C=CC(=O)C=C1CCC1C3C[C@@H](O)[C@](O)(C(=O)CO)[C@@]3(C)C[C@H](O)[C@@]12F (some centres undefined)
inactive: locus YAL021C, strain ccr4, stronger effect = lower value 0.932 | locus YAL026C, strain drs2, stronger effect = lower value 0.992 | locus YAL030W, strain snc1, stronger effect = lower value 0.996 | locus YBL061C, strain skt5, stronger effect = lower value 0.984 | locus YBR009C, strain hhf1, stronger effect = lower value 0.999 | locus YBR021W, strain FUR4, stronger effect = lower value 1.02 | locus YBR023C, strain chs3, stronger effect = lower value 0.961 | locus YBR171W, strain sec66, stronger effect = lower value 0.976 | locus YBR229C, strain ROT2, stronger effect = lower value 1.01 | locus YBR231C, strain swc5, stronger effect = lower value 1.01 | locus YBR279W, strain paf1, stronger effect = lower value 0.973 | locus YCL011C, strain gbp2, stronger effect = lower value 0.974 | locus YCL016C, strain dcc1, stronger effect = lower value 0.958 | locus YCL029C, strain bik1, stronger effect = lower value 0.98 | locus YCL061C, strain MRC1, stronger effect = lower value 0.996 | locus YCL069W, strain vba3, stronger effect = lower value 0.983 | locus YCR088W, strain abp1, stronger effect = lower value 0.985 | locus YDL005C, strain med2, stronger effect = lower value 0.997 | locus YDL035C, strain GPR1, stronger effect = lower value 1.02 | locus YDL040C, strain nat1, stronger effect = lower value 0.992 | locus YDL074C, strain BRE1, stronger effect = lower value 1.04 | locus YDL101C, strain DUN1, stronger effect = lower value 1.02 | locus YDL134C, strain PPH21, stronger effect = lower value 1 | locus YDL185W, strain tfp1, stronger effect = lower value 0.973 | locus YDL192W, strain arf1, stronger effect = lower value 0.984 | locus YDR001C, strain nth1, stronger effect = lower value 0.983 | locus YDR069C, strain doa4, stronger effect = lower value 0.954 | locus YDR101C, strain arx1, stronger effect = lower value 0.971 | locus YDR137W, strain rgp1, stronger effect = lower value 0.965 | locus YDR150W, strain NUM1, stronger effect = lower value 1.02 | locus YDR159W, strain sac3, stronger effect = lower value 0.975 | locus YDR162C, strain NBP2, stronger effect = lower value 1 | locus YDR195W, strain ref2 0.991 | locus YDR297W, strain sur2, stronger effect = lower value 0.994 | locus YDR318W, strain mcm21, stronger effect = lower value 0.985 | locus YDR334W, strain swr1, stronger effect = lower value 0.976 | locus YDR335W, strain msn5, stronger effect = lower value 0.984 | locus YDR388W, stronger effect = lower value 0.982 | locus YDR392W, strain spt3, stronger effect = lower value 0.896 | locus YDR502C, strain sam2, stronger effect = lower value 0.981 | locus YEL003W, strain gim4, stronger effect = lower value 1 | locus YEL037C, strain rad23, stronger effect = lower value 0.987 | locus YEL061C, strain CIN8 (second series), stronger effect = lower value 0.991 | locus YEL061C, strain CIN8, stronger effect = lower value 1.01 | locus YER015W, strain faa2, stronger effect = lower value 0.999 | locus YER016W, strain bim1, stronger effect = lower value 0.942 | locus YER110C, stronger effect = lower value 0.979 | locus YER111C, strain swi4, stronger effect = lower value 0.975 | locus YER155C, strain BEM2 (second series), stronger effect = lower value 0.989 | locus YER155C, strain BEM2, stronger effect = lower value 1.01 | locus YER167W, strain BCK2, stronger effect = lower value 1 | locus YFR010W, strain ubp6, stronger effect = lower value 1 | locus YGL078C, strain dbp3, stronger effect = lower value 0.981 | locus YGL086W, strain mad1, stronger effect = lower value 0.996 | locus YGL167C, strain pmr1, stronger effect = lower value 0.992 | locus YGL173C, strain kem1, stronger effect = lower value 0.98 | locus YGL227W, strain vid30, stronger effect = lower value 0.962 | locus YGL240W, strain doc1, stronger effect = lower value 0.991 | locus YGL248W, strain PDE1, stronger effect = lower value 1.02 | locus YGL253W, strain hxk2, stronger effect = lower value 0.98 | locus YGR135W, strain pre9, stronger effect = lower value 0.99 | locus YGR229C, strain SMI1, stronger effect = lower value 1.01 | locus YGR252W, strain gcn5, stronger effect = lower value 1.01 | locus YHR013C, strain ard1, stronger effect = lower value 0.952 | locus YHR027C, strain rpn1, stronger effect = lower value 0.998 | locus YHR030C, strain SLT2, stronger effect = lower value 1.01 and 0.984 | locus YHR079C, strain IRE1 (second series), stronger effect = lower value 0.973 | locus YHR079C, strain IRE1, stronger effect = lower value 0.991 | locus YHR094C, strain hxt1, stronger effect = lower value 0.984 | locus YHR129C, strain ARP1, stronger effect = lower value 1.02 | locus YHR142W, strain chs7, stronger effect = lower value 0.956 | locus YHR200W, strain rpn10, stronger effect = lower value 0.988 | locus YIL066C, strain RNR3, stronger effect = lower value 1.01 | locus YIL073C, strain SPO22, stronger effect = lower value 0.984 | locus YIL125W, strain kgd1, stronger effect = lower value 0.989 | locus YIR030C, strain dcg1, stronger effect = lower value 0.98 | locus YJL092W, strain hpr5, stronger effect = lower value 0.99 | locus YJL095W, strain BCK1 (second series), stronger effect = lower value 0.995 | locus YJL095W, strain BCK1, stronger effect = lower value 1.03 and 0.985 | locus YJL115W, strain asf1, stronger effect = lower value 0.971 | locus YJL129C, strain trk1, stronger effect = lower value 0.948 | locus YJL134W, strain LCB3, stronger effect = lower value 1.01 | locus YJL154C, strain vps35, stronger effect = lower value 0.967 | locus YJL164C, strain tpk1, stronger effect = lower value 1.01 | locus YJL166W, strain qcr8, stronger effect = lower value 1.01 | locus YJL168C, strain set2, stronger effect = lower value 0.989 | locus YJL187C, strain SWE1 (second series), stronger effect = lower value 1.01 | locus YJL187C, strain SWE1, stronger effect = lower value 0.982 | locus YJR043C, strain POL32, stronger effect = lower value 1.02
